Here are results for 16 compounds from PubChem BioAssay (NCI).

Compounds without any hit were thinned out: in the full panel of roughly 83,000, 20% have a hit.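 A percent growth of 40 corresponds to 60% growth inhibition; 0 means no net growth; -100 means all cells died. Active threshold: below 10.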 The source made the active and inactive calls.

For the assay, the system named is HL-60(TB) leukemia. Put plainly: NCI-60 one-dose screen, 48 h (100 = growth as untreated, 0 = no growth, -100 = all killed). The following applies: 10 µM unless noted.
For the compound `O=c1cc(CSc2nnc(-c3ccc(F)cc3)o2)c2ccc3ccccc3c2o1`, the growth was 99.9% (inactive).

Turning to `CC(=O)NCCN`, the growth is 103% (inactive).

For `CCOc1ccc(-n2cc(-c3ccc(N(C)C)cc3)[n+]3c2CCCCC3)cc1`, the growth was -0.266% (active).

Consider `CSc1nnc2c(=O)n(C)c(=O)n(C)c2n1`, for which the growth was 161% (inactive).

Turning to `CNC(=O)c1cc(Oc2ccc3c(c2)sc2nc(-c4cc(C(F)(F)F)cc(C(F)(F)F)c4)cn23)ccn1`, the growth was 45.7% (inactive).

For the compound `Cc1cc2nc(-c3ccccc3)c(-c3ccccc3)nc2cc1C`, the growth was 48.3% (inactive).

Take `CC[C@@H](C)OC(=O)c1nn(C(C)=O)c2ccccc12`: the growth was 120% (inactive).

In the case of `Cc1ccc(N)c(O)c1`, the growth is 128% (inactive).

For the compound `Cc1cccc2c(N)c3ccccc3nc12`, the growth was 9.2% (active).

On to `Oc1[nH]c2ccc(Cl)cc2c1/C=c1/ccc2c(c1)N=C(c1ccc(F)cc1)N=2`, for which the growth is 51.5% (inactive).

Turning to `CCNC(=S)n1nc(SC)c(C(=O)OCC)c1N`, the growth is 100% (inactive).

On to `O=C(CSc1nc2sc3c(c2c(=O)n1-c1ccc(Cl)cc1)CCCC3)Nc1nc(-c2cccc(Br)c2)cs1`, for which the growth was 101% (inactive).

As to `COc1ccc(-c2nc3sccn3c2-c2ccnc(NCCCNS(=O)(=O)c3ccc4ccccc4c3)n2)cc1`, the growth was 66.1% (inactive).

On to `Cc1ccc2nc(N)nnc2c1`, for which the growth is 125% (inactive).

As for `COc1ccc(-c2nc(SCCC(C)C)nc(N/N=C\c3cccc([N+](=O)[O-])c3)c2C#N)cc1`, the growth is 97% (inactive).

In the case of `COc1cc(C2c3cc4c(cc3C3OC(=O)C2C3CO)OCO4)cc(OC)c1OC` (stereo unspecified), the growth was -17.2% (active).
